Records with an inconclusive call do not appear. A call without a number means that no potency is given here. Active and inactive are the calls of the source. Unless noted, calls follow the shape of the dose curve; as a rule, active = well fitted curve in the direction sought with a large enough effect in the repeat runs; inconclusive = weak or mixed curves; inactive = no such curve, though single readings can be large; an effect the other way counts as inactive or inconclusive.
Molecular target: Androgen receptor (Homo sapiens) (UniProt P10275)
Sequence (P10275 whole entry, looked up): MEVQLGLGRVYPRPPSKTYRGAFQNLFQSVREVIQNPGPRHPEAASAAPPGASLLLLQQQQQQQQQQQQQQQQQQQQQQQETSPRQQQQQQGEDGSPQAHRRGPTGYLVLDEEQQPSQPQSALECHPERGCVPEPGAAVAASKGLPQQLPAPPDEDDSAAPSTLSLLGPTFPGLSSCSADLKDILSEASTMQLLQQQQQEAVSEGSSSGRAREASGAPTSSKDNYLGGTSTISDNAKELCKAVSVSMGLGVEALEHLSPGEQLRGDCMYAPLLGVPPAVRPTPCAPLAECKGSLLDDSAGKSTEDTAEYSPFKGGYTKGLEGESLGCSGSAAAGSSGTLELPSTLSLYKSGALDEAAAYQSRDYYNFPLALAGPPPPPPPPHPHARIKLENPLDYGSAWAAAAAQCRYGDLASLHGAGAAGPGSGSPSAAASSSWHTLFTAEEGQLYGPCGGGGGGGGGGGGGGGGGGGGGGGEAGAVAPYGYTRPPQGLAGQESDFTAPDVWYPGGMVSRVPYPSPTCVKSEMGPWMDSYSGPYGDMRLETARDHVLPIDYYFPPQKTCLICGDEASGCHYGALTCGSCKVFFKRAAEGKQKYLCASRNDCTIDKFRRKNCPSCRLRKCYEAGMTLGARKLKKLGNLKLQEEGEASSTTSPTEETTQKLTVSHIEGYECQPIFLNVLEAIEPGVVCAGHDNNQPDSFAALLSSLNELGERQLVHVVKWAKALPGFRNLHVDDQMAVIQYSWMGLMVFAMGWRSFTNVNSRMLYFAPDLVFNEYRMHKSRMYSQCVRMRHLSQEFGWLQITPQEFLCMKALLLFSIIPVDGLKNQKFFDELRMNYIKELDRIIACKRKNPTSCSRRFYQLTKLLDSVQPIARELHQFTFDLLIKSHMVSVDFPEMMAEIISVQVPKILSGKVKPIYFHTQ
Test: qHTS assay to identify small molecule antagonists of the androgen receptor (AR) signaling pathway (AID 743035; active = well fitted inhibition curve with a large enough effect in the signal ratio in the repeat runs, not every such curve was filed as active; the % refers to the signal ratio; also: potency is read from the fitted curve at half-maximal effect)
Conditions: HEK293 AR-UAS-bla, R1881-stimulated, beta-lactamase FRET, 16 h; series mostly up to 58.5 µM
Method in brief: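 AR-bla HEK293 reporter cells; 4 h settle at 37C/5% CO2; compound + R1881 agonist, 16 h at 37C; LiveBLAzer B/G FRET substrate 2 h RT; fluorescence intensity read. qHTS format.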

Compound | Potency
O=C(Cn1ccnc1[N+](=O)[O-])NCCO | inactive
CCC(=O)C1CC(C(C)C)CC=C1C (stereo not drawn) | inactive
O=[N+]([O-])c1cc(C2CCCCC2)c(O)c([N+](=O)[O-])c1 | 5.48 µM (active)
OC(CCN1CCCC1)(c1ccccc1)C1CCCCC1 (stereo not drawn) | inactive
O=C=Nc1cccc(C(F)(F)F)c1 | 48.6 µM (active)

Molecular target: Androgen receptor (Homo sapiens) (UniProt P10275)
Test: qHTS assay to identify small molecule agonists of the androgen receptor (AR) signaling pathway (AID 743036; active = well fitted activation curve with a large enough effect in the signal ratio in the repeat runs, with a control signal flat, not every such curve was filed as active; the % refers to the signal ratio)
Conditions: HEK293 AR-UAS-bla GripTite, beta-lactamase FRET ratio, 16 h; series mostly up to 62.4 µM
Method in brief: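 AR-UAS-bla HEK293 cells, plated 4 h before dosing, were treated with compound for 16 h at 37C. beta-Lactamase reporter read after 2 h with LiveBLAzer B/G FRET substrate at room temperature.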

Compound | outcome
O=C(Cn1ccnc1[N+](=O)[O-])NCCO | inactive
CCCCC(CC)CN (stereo not drawn) | inactive
CC1=Nc2ccc3ccccc3c2C1(C)C | inactive
CCC(=O)C1CC(C(C)C)CC=C1C (stereo not drawn) | inactive
OC(CCN1CCCC1)(c1ccccc1)C1CCCCC1 (stereo not drawn) | inactive
COc1ccccc1NC(=O)c1cc2ccccc2cc1O | inactive
O=C=Nc1cccc(C(F)(F)F)c1 | inactive

Molecular target: Androgen receptor (Homo sapiens) (UniProt P10275)
Test: qHTS assay to identify small molecule agonists of the androgen receptor (AR) signaling pathway using the MDA cell line (AID 743040; also: nearly all actives have a fitted effect of over 20% in size)
Conditions: MDA-kb2 AR-luc cells, MMTV luciferase, 16 h, hits give high values; series mostly up to 70.3 µM
Method in brief: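 Cell-based luciferase reporter: MDA-kb2, MMTV promoter (AR + GR response elements). 16 h compound exposure at 37C; ONE-Glo, 30 min RT, luminescence.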

Compound | outcome
O=C(Cn1ccnc1[N+](=O)[O-])NCCO | inactive
O=c1cc(-c2ccccc2)oc2cc(O)cc(O)c12 | inactive
CCCCC(CC)CN (stereo not drawn) | inactive
CC1=Nc2ccc3ccccc3c2C1(C)C | inactive
CCC(=O)C1CC(C(C)C)CC=C1C (stereo not drawn) | inactive
O=[N+]([O-])c1cc(C2CCCCC2)c(O)c([N+](=O)[O-])c1 | inactive
OC(CCN1CCCC1)(c1ccccc1)C1CCCCC1 (stereo not drawn) | inactive
COc1ccccc1NC(=O)c1cc2ccccc2cc1O | inactive
c1cc(N(CC2CO2)CC2CO2)ccc1Cc1ccc(N(CC2CO2)CC2CO2)cc1 (stereo not drawn) | inactive
C/C=C/C=C/C=O | inactive
O=C=Nc1cccc(C(F)(F)F)c1 | inactive
C[C@@H]1CC(=O)NN=C1c1ccc(NN=C(C#N)C#N)cc1 | inactive

System: not listed separately
Test: qHTS assay to identify small molecule antagonists of the androgen receptor (AR) signaling pathway using the MDA cell line - cell viability counter screen (AID 743041; also: nearly all actives have a fitted effect of over 45% in size; also: potency is read from the fitted curve at half-maximal effect)
Conditions: MDA-kb2 viability, CellTiter-Fluor, 16 h, cells co-treated with R1881 androgen agonist; series mostly up to 70.3 µM
Method in brief: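 In this qHTS counter assay, fluorescence intensity after CellTiter-Fluor addition indicated viability of MDA-kb2 AR-luc cells given compounds and R1881 for 16 h at 37C.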

Compound | Potency
CCC1(CO)COCOC1 | inactive
O=c1cc(-c2ccccc2)oc2cc(O)cc(O)c12 | inactive
O=C1c2ccccc2C(=O)C1(O)O | inactive
O=C(CCc1ccc(O)cc1)c1c(O)cc(O)cc1O | inactive
C1C[C@@H]2[C@H]3CC[C@H](C3)[C@@H]2C1 | inactive
CCCCC(CC)CN (stereo not drawn) | inactive
CCCCCCCCOc1ccc(C(=O)O)cc1 | inactive
COC(=O)CS | inactive
Brc1cc2ccccc2c2ccccc12 | inactive
Cc1cc2c(OCC(CNC(C)(C)C)OC(=O)c3ccccc3)cccc2[nH]1 (stereo not drawn) | inactive
CCCCCC[C@@H](O)C/C=C\CCCCCCCC(=O)O | inactive
CC(=O)N/N=C/c1ccc([N+](=O)[O-])o1 | inactive
Cc1ccc(Cl)c(Nc2ccccc2C(=O)O)c1Cl | inactive
CCCCN1CCCC1C(=O)Nc1c(C)cc(C)cc1C (stereo not drawn) | inactive
CCOC(=O)/C=C/C(=O)OCC | inactive
O=C=Nc1ccc(Cl)c(Cl)c1 | inactive
CC(=O)NC1(c2cccc(F)c2)CCN(CC[C@@]2(c3ccc(Cl)c(Cl)c3)CN(c3ccccc3)C(=O)CO2)CC1 | inactive
CCC(=O)C1CC(C(C)C)CC=C1C (stereo not drawn) | inactive
Cc1cc(O)ccc1O | inactive
CCCCCCCCCCCCCCN(CCO)CCO | inactive
OC[C@H]1O[C@@H](n2cnc3c(=S)nc[nH]c32)[C@H](O)[C@@H]1O | inactive
O=[N+]([O-])c1cc(C2CCCCC2)c(O)c([N+](=O)[O-])c1 | 30.5 µM (active)
OC(CCN1CCCC1)(c1ccccc1)C1CCCCC1 (stereo not drawn) | inactive
COc1ccccc1NC(=O)c1cc2ccccc2cc1O | inactive
CN1CCCN=C1COC(=O)C(O)(c1ccccc1)C1CCCCC1 (stereo not drawn) | inactive
c1cc(N(CC2CO2)CC2CO2)ccc1Cc1ccc(N(CC2CO2)CC2CO2)cc1 (stereo not drawn) | inactive
C/C=C/C=C/C=O | inactive
O=C=Nc1cccc(C(F)(F)F)c1 | inactive
C[C@@H]1CC(=O)NN=C1c1ccc(NN=C(C#N)C#N)cc1 | 29.8 µM (active)

— PubChem BioAssay (Tox21)
